Measurements reported in PubChem BioAssay AID720650 (Broad Institute, 2013).
Active and inactive are the calls of the source. How the calls were made is not given here.

Assay: C difficile toxins, biochemical counterscreen, UDPG substrate absence, confirmatory dose response (AID 720650)
Conditions: series mostly up to 19.5 µM; activity change, negative = inhibition: at the top concentration

Row | Compound | AC50 | activity change, negative = inhibition
1 | CNC(=O)C[C@H]1CC[C@@H]2[C@H](COc3ccc(NC(=O)Nc4ccc(C)cc4)cc3C(=O)N2C)O1 | > 39 µM (inactive) | –
2 | CCCc1cc(=O)oc2c3c(cc(OCC(=O)NCCCn4ccnc4)c12)OC(C)(C)CC3 | – | 11.7% (inactive)
3 | CC(=O)N1CCN(c2ccc(S(C)(=O)=O)cc2[N+](=O)[O-])CC1 | – | -6.37% (inactive)
4 | COCCn1c(NC(=S)NC(=O)C2CC2)cc(=O)[nH]c1=O | – | -10.3% (inactive)
5 | C[C@H]1CN([C@@H](C)CO)S(=O)(=O)c2ccc(-c3ccncc3)cc2O[C@@H]1CN(C)Cc1ccc(Oc2ccccc2)cc1 | – | 1.01% (inactive)
6 | COc1cccc(CC(=O)OCC(=O)Nc2c(C)nn(-c3ccccc3)c2C)c1 | – | 0.671% (inactive)
7 | Clc1cccc(-c2ccc3ncnc(NCc4cccs4)c3c2)c1 | – | -12.4% (inactive)
8 | O=C(C[C@@H]1C[C@H]2c3cc(NC(=O)c4ccc5c(c4)OCO5)ccc3O[C@H]2[C@H](CO)O1)NCc1cccc(F)c1 | – | -1.94% (inactive)
9 | Cn1c(SCC(=O)c2cc3ccccc3o2)nnc1-c1ccccc1 | – | -12.4% (inactive)
10 | CN1CCN(/N=C/c2c[nH]c3ccccc23)CC1 | > 39 µM (inactive) | –
11 | O=C(O)c1cc(NS(=O)(=O)c2ccc(NC3CCCCC3)c([N+](=O)[O-])c2)cc(C(=O)O)c1 | – | 0.165% (inactive)
12 | O=C(NCCc1cccc(Cl)c1)c1ccc(Cl)c([N+](=O)[O-])c1 | – | -6.18% (inactive)
13 | O=[N+]([O-])c1cc(Br)ccc1NS(=O)(=O)c1ccccc1 | > 39 µM (inactive) | –
14 | COc1ccccc1C=C1SC(=S)NC1=O | – | -7.14% (inactive)
15 | Nc1cc(N)cc(C(=O)OCC(=O)Nc2cc(S(=O)(=O)N3CCCCC3)ccc2Cl)c1 | – | -5.99% (inactive)
